Experimental findings from PubChem BioAssay (NCATS) are described below.

Each structure is given as a SMILES string. Inconclusive results are not listed. Activity calls are given as the source filed them. Calls follow the shape of the dose curve; as a rule, active = well fitted inhibition curve with a large enough effect; inconclusive = small, poorly fitted or top-dose-only effect; inactive = flat fitted curve, though single readings scatter.

The target in test [1] is Luciferin 4-monooxygenase (Photinus pyralis) (UniProt P08659). Briefly: Biochemical firefly luciferase enzyme assay for NPC (AID 624030). Also: nearly all actives have a fitted effect of over 70% in size. The method in brief: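 Purified P. pyralis luciferase at 10 nM in 50 mM Tris Acetate (final), luminescence read within 5 minutes of enzyme addition to compounds. Activity normalised to PTC124 versus DMSO; concentration-response curves classed by r2, magnitude and activity.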

In test [2] the test system is CP215. As to the kind of experiment: qHTS profiling for inhibitors of Plasmodium falciparum proliferation (AID 504749). Also: nearly all actives have a fitted effect of over 60% in size. To be noted: P. falciparum in erythrocytes, SYBR Green DNA, 72 h; series mostly up to 28.7 µM. In a few lines:
(§1)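 Each compound contacts P. falciparum-infected red blood cells for 72 h at 37 C; lysis buffer (Tris, EDTA, saponin, Triton X, SYBR Green I) is added and fluorescence measured next morning; values normalized to controls.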
For orientation: In qHTS, concentration-response curves come from the screen itself.

Test [3] has as its system CP260. The description is as above. To be noted: P. falciparum in erythrocytes, SYBR Green DNA, 72 h; series mostly up to 28.7 µM. In a few lines:
as §1

Test [4] relates to CP266. Described as above. To be noted: P. falciparum in erythrocytes, SYBR Green DNA, 72 h; series mostly up to 28.7 µM. The method in brief:
as §1

The subject of test [5] is CP268. The test is described as above. To be noted: P. falciparum in erythrocytes, SYBR Green DNA, 72 h; series mostly up to 28.7 µM. The method in brief:
as §1

Test [6] relates to CP291. The test is described as above. The note with it: P. falciparum in erythrocytes, SYBR Green DNA, 72 h; series mostly up to 28.7 µM. In a few lines:
as §1

For test [7], the system named is CP297. The description is as above. To be noted: P. falciparum in erythrocytes, SYBR Green DNA, 72 h; series mostly up to 28.7 µM. The method in brief:
as §1

The subject of test [8] is CP305. Described as above. The note with it: P. falciparum in erythrocytes, SYBR Green DNA, 72 h; series mostly up to 28.7 µM. The method in brief:
as §1

In test [9] the test system is CP335. The test is described as above. To be noted: P. falciparum in erythrocytes, SYBR Green DNA, 72 h; series mostly up to 28.7 µM. The method in brief: as §1
Test [10] relates to DIV14. The test is described as above. The note with it: P. falciparum in erythrocytes, SYBR Green DNA, 72 h; series mostly up to 28.7 µM. In a few lines:
as §1

Test [11] concerns FAB9. The test is described as above. To be noted: P. falciparum in erythrocytes, SYBR Green DNA, 72 h; series mostly up to 28.7 µM. The method in brief: as §1
Test [12] relates to GB4. Described as above. To be noted: P. falciparum in erythrocytes, SYBR Green DNA, 72 h; series mostly up to 28.7 µM. In a few lines:
as §1

In test [13] the test system is HB3. Described as above. To be noted: P. falciparum in erythrocytes, SYBR Green DNA, 72 h; series mostly up to 28.7 µM. The method in brief:
as §1

Test [14] concerns ICS. The test is described as above. The note with it: P. falciparum in erythrocytes, SYBR Green DNA, 72 h; series mostly up to 28.7 µM. The method in brief:
as §1

Test [15] has as its system JCK. The description is as above. To be noted: P. falciparum in erythrocytes, SYBR Green DNA, 72 h; series mostly up to 28.7 µM. In a few lines:
as §1

For test [16], the system named is P93_24. The description is as above. To be noted: P. falciparum in erythrocytes, SYBR Green DNA, 72 h; series mostly up to 28.7 µM. The method in brief: as §1
Test [17] concerns PC26. The description is as above. The note with it: P. falciparum in erythrocytes, SYBR Green DNA, 72 h; series mostly up to 28.7 µM. The method in brief:
as §1

The test system of test [18] is PC49. Described as above. To be noted: P. falciparum in erythrocytes, SYBR Green DNA, 72 h; series mostly up to 28.7 µM. In a few lines:
as §1

The subject of test [19] is TAB109. The description is as above. The note with it: P. falciparum in erythrocytes, SYBR Green DNA, 72 h; series mostly up to 28.7 µM. In a few lines:
as §1

The test system of test [20] is DIV17. The test is described as above. To be noted: P. falciparum in erythrocytes, SYBR Green DNA, 72 h; series mostly up to 28.7 µM. The method in brief:
as §1
Potency is read from the fitted curve at half-maximal effect.

Luciferin 4-monooxygenase (Photinus pyralis), sequence (P08659 whole entry, looked up): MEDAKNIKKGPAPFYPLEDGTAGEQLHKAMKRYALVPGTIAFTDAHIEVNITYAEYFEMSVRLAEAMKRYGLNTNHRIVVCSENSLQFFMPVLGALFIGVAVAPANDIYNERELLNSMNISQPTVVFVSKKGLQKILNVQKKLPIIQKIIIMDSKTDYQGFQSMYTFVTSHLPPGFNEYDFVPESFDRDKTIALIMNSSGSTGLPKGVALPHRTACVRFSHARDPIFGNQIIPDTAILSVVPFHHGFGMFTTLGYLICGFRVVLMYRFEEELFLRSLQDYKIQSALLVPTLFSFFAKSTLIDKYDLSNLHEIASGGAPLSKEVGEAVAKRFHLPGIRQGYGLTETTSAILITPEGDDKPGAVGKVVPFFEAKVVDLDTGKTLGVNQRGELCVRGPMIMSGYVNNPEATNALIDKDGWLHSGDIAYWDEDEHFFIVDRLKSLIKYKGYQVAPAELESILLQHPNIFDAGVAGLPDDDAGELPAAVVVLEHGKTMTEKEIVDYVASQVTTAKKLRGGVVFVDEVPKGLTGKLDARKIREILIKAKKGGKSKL

On to `C[S+](C)CC[C@H](N)C(=O)O`, for which the Potency result in [1], in test [2], in [3], in test [4], in test [5] and in test [6] was “inactive” in each case. For the same molecule, the Potency result in [7], in test [8], in test [9], in test [10], in test [11] and in test [12] was “inactive” each time. In addition, the Potency result in [13], in test [14], in test [15], in [16], in test [17] and in test [18] was “inactive” each time. Further, the Potency entry in [19] was “inactive”.
With `OCC1O[C@H](O[C@H]2C(O)C(O)C(O)O[C@@H]2CO)C(O)C(O)C1O` (stereo partly specified), the Potency entry in [1], in test [2], in [3], in test [4], in test [5] and in test [6] was “inactive” each time. The Potency entry in test [7], in test [8], in test [9], in test [10], in test [20] and in [11] was “inactive” each time. In addition, the Potency entry in [12], in [13], in [14], in [15], in test [16] and in test [17] was “inactive” each time. The Potency entry in test [18] and in test [19] was “inactive” throughout.
As for `C[C@H]1[C@@H](OC(=O)CCC(=O)O)OC2OC3(C)CC[C@H]4[C@H](C)CC[C@@H]1[C@@]24OO3` (stereo partly specified), in [1], the Potency entry was “inactive”. Further, the Potency in [2] was 5.4 nM (active); in test [3], 5 nM (active); in test [4], 23.9 nM (active); in [5] it was 0.0054 µM (active); in [6] it was 4.3 nM (active); in test [7], 4.8 nM (active). The Potency was 0.006 µM (active) in test [8]; 4.8 nM (active) in [9]; 3.4 nM (active) in test [10]; 4.3 nM (active) in test [20]; 0.0045 µM (active) in test [11]; 3 nM (active) in test [12]. For the same molecule, the Potency in test [13] is 5 nM (active); in test [14], 3.2 nM (active); in [16], 2.2 nM (active); in test [17], 3.4 nM (active); in test [19] it was 2.5 nM (active).
On to `CO/N=C(/C(=O)N[C@@H]1C(=O)N2C(C(=O)O)=C(CSc3nc(C)c(CC(=O)O)s3)CS[C@H]12)c1csc(N)n1`, for which the Potency result in test [1], in test [2], in test [3], in test [4], in test [5] and in [6] was “inactive” in each case. Also, the Potency result in [7], in test [8], in test [9], in test [10], in test [20] and in test [11] was “inactive” in each case. Besides, the Potency entry in test [12], in test [13], in test [14], in test [15], in test [16] and in test [17] was “inactive” each time. For the same molecule, the Potency result in test [18] and in test [19] was “inactive” each time.
On to `CN1[C@@H]2CC[C@@H]1CC(OC(=O)[C@H](CO)c1ccccc1)C2` (stereo partly specified), for which the Potency entry in test [1], in test [2], in test [3], in test [4], in [5] and in test [6] was “inactive” each time. Moreover, the Potency result in [7], in test [8], in test [9], in [10], in test [20] and in test [11] was “inactive” in each case. Besides, the Potency entry in test [12], in [13], in [14], in test [16], in test [17] and in test [19] was “inactive” each time. Further, the Potency in test [15] is 15.8 µM (active).
For the molecule `O=C1[C@@H]2C[C@@H]3C[C@H]1C[C@@](O)(C3)C2`, the Potency entry in [1], in [2], in test [3], in test [4], in [5] and in test [6] was “inactive” each time. Further, the Potency entry in [7], in test [8], in test [9], in test [10], in test [20] and in test [11] was “inactive” throughout. Besides, the Potency result in test [12], in [13], in [14], in test [15], in [16] and in [17] was “inactive” each time. The Potency entry in [18] and in test [19] was “inactive” throughout.
For the molecule `CC[C@H](C)[C@H]1O[C@]2(CC[C@@H]1C)C[C@@H]1C[C@@H](C/C=C(\C)[C@H](O[C@@H]3C[C@H](OC)[C@H](O[C@@H]4C[C@H](OC)[C@@H](O)[C@H](C)O4)[C@H](C)O3)[C@@H](C)/C=C/C=C3\CO[C@@H]4[C@H](O)C(C)=C[C@@H](C(=O)O1)[C@]34O)O2`, the Potency entry in [1] was “inactive”. In addition, the Potency was 1350 nM (active) in test [2]; 2240 nM (active) in test [3]; 1.69 µM (active) in test [5]; 1510 nM (active) in test [6]; 1510 nM (active) in test [7]; 1.69 µM (active) in [8]. The Potency in [9] was 1350 nM (active); in [10], 1690 nM (active); in test [20], 2130 nM (active); in test [11] it was 3.16 µM (active); in test [12] it was 1510 nM (active); in [13], 2000 nM (active). The Potency was 1260 nM (active) in test [14]; 15.8 µM (active) in test [15]; 1260 nM (active) in test [16]; 1200 nM (active) in test [17]; 1260 nM (active) in test [19].
Turning to `CC1C(=O)C(=O)C=CN1C` (stereo unspecified), the Potency entry in test [1], in test [2], in test [4], in test [5], in [6] and in [7] was “inactive” in each case. The Potency entry in test [8], in [9], in test [10], in [20], in test [11] and in test [12] was “inactive” throughout. Also, the Potency result in test [13], in test [14], in test [15], in test [16], in [17] and in test [18] was “inactive” each time. Further, the Potency entry in test [19] is “inactive”.
As to `Cc1ccc(Nc2ncccc2C(=O)O)cc1C`, the Potency in test [1] was 11.4 µM (active). Also, the Potency entry in [2], in test [3], in [4], in test [5], in [6] and in [7] was “inactive” each time. For the same molecule, the Potency result in [8], in test [9], in test [10], in test [20], in [11] and in test [12] was “inactive” each time. The Potency entry in test [13], in test [14], in test [15], in test [16], in [17] and in test [18] was “inactive” in each case. The Potency result in test [19] was “inactive”.
In the case of `O=[N+]([O-])O[C@H]1CO[C@H]2[C@@H]1OC[C@H]2O`, the Potency entry in [1], in test [2], in test [3], in test [4], in [5] and in [6] was “inactive” each time. Also, the Potency entry in [7], in test [8], in [9], in test [10], in test [20] and in test [11] was “inactive” in each case. In addition, the Potency entry in test [12], in test [13], in test [14], in [15], in [16] and in test [17] was “inactive” in each case. Further, the Potency result in test [18] and in test [19] was “inactive” in each case.
As to `CN[C@H](C)CCC=C(C)C`, the Potency entry in [1] was “inactive”. Also, the Potency in test [2] was 601 nM (active); in [3] it was 224 nM (active); in [4], 536 nM (active); in test [5] it was 1.51 µM (active); in test [6], 953 nM (active); in test [7], 601 nM (active). Further, the Potency in [8] is 1.69 µM (active); in [9], 239 nM (active); in [10] it was 151 nM (active); in [20], 190 nM (active); in test [11], 1.41 µM (active); in test [12], 135 nM (active). In addition, the Potency was 199 nM (active) in [13]; 44.7 nM (active) in [14]; 0.355 µM (active) in [15]; 251 nM (active) in [16]; 190 nM (active) in [17]; 282 nM (active) in test [18]. Moreover, the Potency in [19] was 398 nM (active).
As for `CN(C)CC/C=C1\c2ccccc2COc2ccc(CC(=O)O)cc21`, the Potency entry in test [1], in test [2], in test [3], in [4], in test [5] and in [6] was “inactive” each time. In addition, the Potency result in test [7], in test [8], in test [10], in test [20], in test [11] and in test [12] was “inactive” each time. Further, the Potency entry in test [13], in [14], in test [15], in [16], in test [18] and in test [19] was “inactive” throughout.
